FMDV antiviral – foot and mouth disease virus antiviral activity; Potency, µM (highest dose often 57.9 µM), for inactives: at the highest dose activity change, negative = inhibition, usual class: inhibitors; 1.2% of 410,000 active; FMDV antiviral cell-based qHTS; calls by dose curve; tested in HEK293T cells; also: read-out not given here; potency is read from the fitted curve at half-maximal effect; nearly all actives have a fitted effect of over 45% in size
Tb PYK inh – inhibitors of Trypanosoma brucei pyruvate kinase. Q57TT1. TbPYK enzyme, Kinase-Glo Plus ATP luminescence, 45 min. Potency, µM (highest dose often 76.8 µM), without a hit: at the highest dose activity, negative = inhibition, usual class: inhibitors. 0.12% of 410,000 active; also: potency is read from the fitted curve at half-maximal effect; nearly all actives have a fitted effect of over 50% in size
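ADP (130 uM final) triggers the TbPYK reaction after compound addition; incubation is 45 min at room temperature. Kinase-Glo Plus is then added and luminescence imaged. Normalized data are fitted to concentration-effect curves.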
HCMV inh – inhibitors of human cytomegalovirus | activity change, negative = inhibition, % at 57.5 µM | 4.5% of 410,000 active | HFF cells, HCMV-luciferase reporter, 72 h; active compounds read low | AID 1259415; in the data active = activity change below about -60%; inconclusive = no clear call, values can overlap the other calls; inactive = above about -39%
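Human foreskin fibroblasts infected with luciferase-reporter HCMV at MOI 1 PFU/cell, compounds at two doses. Luciferase measured 72 h post infection; normalized to buffer-only basal and Salinomycin (10uM) controls.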
Sm TGR inh – inhibitors of Schistosoma mansoni thioredoxin glutathione reductase | 3% of 360,000 active | Q962Y6 | Potency, µM (doses to about 114 µM), for the others: at the top dose activity change, negative = inhibition, most hits filed as inhibitors | purified TGR, DTNB reduction, TNB absorbance 405 nm; also: potency is read from the fitted curve at half-maximal effect; nearly all actives have a fitted effect of over 60% in size
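Kinetic colorimetric format: TGR-catalysed, NADPH-driven DTNB reduction monitored via TNB absorbance. Enzyme dispensed at 20 nM; compound exposure 15 min at room temperature before reaction start.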
Giardia FBPA inh – inhibitors of Giardia lamblia fructose-1,6-bisphosphate aldolase; A8B2U2; purified Giardia FBPA; Potency, µM (top dose mostly 59.6 µM), inactives show top-dose activity, negative = inhibition, actives largely listed as inhibitors; 0.71% of 290,000 active; AID 2451; also: potency is read from the fitted curve at half-maximal effect; nearly all actives have a fitted effect of over 55% in size
Target sequence (A8B2U2 whole entry, looked up): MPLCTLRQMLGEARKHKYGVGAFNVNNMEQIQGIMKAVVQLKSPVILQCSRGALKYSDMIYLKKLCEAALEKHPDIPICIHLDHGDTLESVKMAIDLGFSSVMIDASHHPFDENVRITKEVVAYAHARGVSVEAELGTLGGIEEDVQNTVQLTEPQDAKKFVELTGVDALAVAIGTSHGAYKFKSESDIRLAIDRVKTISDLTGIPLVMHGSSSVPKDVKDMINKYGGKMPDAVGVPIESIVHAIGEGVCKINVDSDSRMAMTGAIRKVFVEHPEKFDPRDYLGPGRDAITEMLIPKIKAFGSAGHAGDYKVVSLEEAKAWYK
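Giardia FBPA (40 nM reagent) was preincubated 10 min at RT with compound (up to 57.5 uM final), then substrate plus GAPDH/TPI/NAD/arsenate coupling system with diaphorase/resazurin was added; resorufin fluorescence (525/598 nm) was read after 20 min.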
RE007 growth inh – less growth of the S. pombe RE007 Vpr strain. S. pombe RE007 Vpr strain, BacTiter-Glo ATP luminescence, 24 h. 0.21% of 360,000 active. Potency, µM (series often up to 92.2 µM), without a hit: at the top dose activity change, negative = less growth, actives largely listed as inhibitors; active = well fitted falling curve with a large enough effect; inconclusive = small, poorly fitted or top-dose-only effect; inactive = no such curve, though single readings can be large or run the other way; also: potency is read from the fitted curve at half-maximal effect; nearly all actives have a fitted effect of over 50% in size
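Fission yeast RE007 carrying one integrated HIV-1 vpr copy, seeded at OD 0.01 in PMG+AL medium with 23 nL pinned compound. Grown 24 h at 30 degrees; viability read by BacTiter-Glo luminescence after 5 min.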
Starred values were filed as active, the others as inactive; ? = inconclusive; . = not tested or not shown; + = active, no number; [ ] = dose if it differs, or a comment. Most compounds without a hit are left out; they make up all but 7.7% or so of the library. Unless noted, calls follow the shape of the dose curve; as a rule, active = well fitted curve in the direction sought with a large enough effect; inconclusive = small, poorly fitted or top-dose-only effect, or another doubt; inactive = no such curve, though single readings can be large; an effect the other way counts as inactive or inconclusive. % is scaled to controls: 0 for no effect and ±100 for the full control effect.

SMILES	FMDV antiviral	Tb PYK inh	HCMV inh	Sm TGR inh	Giardia FBPA inh	RE007 growth inh
CC1(C)C(=O)C=C[C@@]2(C)C1CC(O)[C@]1(C)C2CC[C@@]2(C)C(c3ccoc3)OC(=O)C3O[C@]312 (stereo not given in full)	?	.	.	.	-5.1%	.
Cc1[nH]c(SCC(=O)Nc2cc(S(C)(=O)=O)ccc2Cl)nc1Cc1ccccc1	-13.8%	-5.2%	-17.8	3.55µM*	.	1.8%
CC(C)(C)Cc1c(-c2ccc(F)cc2)nc2ccc(Br)cn12	-27.9%	1.9%	-75.9*	.	.	16.8%
Nc1nc(O)c2ncn([C@H]3CC[C@@H](CO)O3)c2n1	4.8%	.	.	.	0.2%	.
CO[C@H]1[C@H](NC(=O)C(C)C)c2ccccc2C12CCN(Cc1c(C)nn(C)c1Cl)CC2	8.7%	.	.	.	.	.
O=C(Nc1ccc2c(c1)CCCN2C(=O)c1cccs1)c1ccc(F)c(F)c1	?	5.0%	?	-1.6%	.	.
O=C1CC(SCc2nc3ccccc3[nH]2)C(=O)N1c1ccc(Cl)cc1 (stereo not given)	-16.2%	-7.2%	-19.4	25.1µM*	-16.9%	15.8µM*
O=C(Nc1ccc2c(c1)nc1n2CCN(C2CCCCC2)C1)c1ccco1	-16.9%	1.7%	?	?	-29.5%	0.4%
CO[C@@H]1COC(=O)[C@H](COCc2ccccc2)NC(=O)C/C=C\[C@@H](C)[C@H](OC)COC(=O)[C@@H](C)NC(=O)C/C=C\[C@H]1C	.	.	.	.	1.0%[12.9 µM]	.
CC1CCCN(c2ncnc3c2nnn3C)C1 (stereo not given)	-14.0%	5.1%	-10.7	16.8%	.	.
CCc1ccc(-c2cc(C(=O)Nn3cnnc3)c3ccccc3n2)cc1	11.2µM*	-19.3%	20.4	4.9%	-12.9%	?
COc1ccc(N2C(=O)/C(=C/c3cc(C)n(-c4ccc(C)cn4)c3C)C(=O)NC2=S)c(OC)c1	31.6µM*	-21.8%	26.9	?	?	12.1%
Cc1ccc(CNC(=O)CSCc2ccccc2C)cc1	58.5%	4.1%[15.4 µM]	?	0.8%	.	.
CN(C)S(=O)(=O)c1ccc(N2CCCC2)c(C(=O)Nc2ccccc2)c1	-19.3%	-1.8%	-67.4*	-2.1%	.	0.0%
COc1ccccc1C(=O)Nc1ccc2c(c1)nc1n2CCN(C2CCCCC2)C1	?	2.7%	-14.5	25.1µM*	8.7%	-11.8%
CCC(=O)NCCC(c1ccco1)c1ccccc1OC (stereo not given)	-12.5%	0.5%	-5.7	25.1µM*	-14.9%	4.6%
Cc1ccc(-c2nn(-c3ccccc3)cc2C(N)=O)o1	11.2%	-18.0%	24.2	20µM*	-1.2%	1.2%
Nc1ncc(Br)cc1S(=O)(=O)Nc1cc(C(F)(F)F)cc(C(F)(F)F)c1	-8.8%	2.5%	-100.7*	-17.3%	.	4.8%
c1ccc(-c2nnc(SCc3nc4ccccc4[nH]3)n2Cc2ccco2)nc1	?	-11.0%	-64.2*	?	-1.4%	8.0%
Cc1cccc(Nc2nc(N)c([N+](=O)[O-])c(N3CCCC(C)C3)n2)c1 (stereo not given)	22.4µM*	-11.0%	-77.3*	-11.5%	-6.1%	-27.6%
Cc1ccccc1OCCCC(=O)Nc1nccs1	.	-3.4%	?	7.9%	6.9%	1.3%
CC(=O)N1CCN(S(=O)(=O)c2cccc(C(=O)N(C)Cc3ccc(C)o3)c2)CC1	9.3%	-19.4%	-26.6	39.8µM*	.	4.6%
COc1cccc(C(=O)/C=C/Nc2cccc(O)c2)c1	12.6µM*	?	127.9	-0.7%	-10.1%	-11.7%
COc1ccc(-c2nc3ccccc3n2Cc2ccccc2)cc1	-24.6%	1.4%	-2.5	-1.5%	-5.8%	1.8%
Cc1c(NC(=O)COc2ncnc3ccccc23)c(=O)n(-c2ccccc2)n1C	-5.7%	-2.8%	-25.6	35.5µM*	2.4%	-4.6%
COc1ccc(-c2nc3cnc(OC)nc3n(CCc3ccccc3)c2=O)cc1	-13.8%	.	.	.	2.3%	.
O=C(c1ccco1)N1CCCC(c2nc3c(nnn3Cc3ccccc3)c(=O)[nH]2)C1 (stereo not given)	-21.7%	-2.8%	59.0	-10.6%	11.5%	-11.3%
